Compound activity from PubChem BioAssay.
iPSC survival up: increases survival of single human iPS cells. AID 602274. hiPSC single-cell survival, ATPlite luminescence; 100% = ROCK inhibitor wells, 0% = DMSO. survival enhancement, % at 20 µM. 360,000 tested, 0.044% active; in the data active = survival enhancement above about 18%;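 also: cells exposed to compounds for 16 hours before the ATP read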
V-ATPase pH: yeast V-ATPase proton transport regulation by pHLuorin; response, % at 10 µM; AID 504577; S. cerevisiae, pHLuorin cytosolic pH fluorescence; 350,000 tested, 0.37% active; in the data active = response mostly above about 7.3%, no sharp cut-off; inactive = mostly below about 5.4%; also: actives read high
CTSL1 counter: blocks F. hepatica cathepsin L1 in PFM18AAP counter-screen; recombinant F. hepatica cathepsin L1, Z-Leu-Arg-MCA fluorescence; 300,000 tested, 0.49% active; inhibition, % at 5.96 µM;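 active = inhibition above the mean of all tested compounds plus 3 SD, set per screening campaign, cut at about 17% in these data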;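 also: 0% = plate median of test compound wells and 100% = 1 µM Z-Phe-Ala-diazomethylketone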
Yeast superoxide: yeast age-related superoxide inhibition as caloric restriction mimetic; S. cerevisiae aged cells, superoxide DHE fluorescence; active compounds read low; 330,000 tested, 0.18% active; superoxide response (% of plate mean), % at 10 µM; AID 2690;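 active = superoxide response under a set limit, about three screen SD below normal, cut at about 65% in these data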;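 also: yeast aged for seven days with compound at 30 °C before DHE staining; 100% = average MFI of all compound-treated wells on the plate with controls excluded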
Superoxide pick: confirmation of caloric restriction mimetics inhibiting yeast age-related superoxide; shares compounds with Yeast superoxide; S. cerevisiae aging, superoxide DHE fluorescence; active compounds read low; 850 tested, 1% active; superoxide response (% of plate), % at 10 µM;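 active = superoxide signal below 65% of the plate average of sample wells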;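 also: cells aged with compound for 7 days at 30 degrees C before staining; 100% equals mean DHE fluorescence of all compound wells on the plate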
DHE fluor count: DHE fluorescence interference, counter-screen artifact. 850 tested, under 10 active. S. cerevisiae BY4741, flow cytometry; active compounds read low. fluorescence response, % at 10 µM. shares compounds with Yeast superoxide;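 active = fluorescence response below 15%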;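 also: percent of the mean fluorescence averaged over all compound wells on the plate; lower means stronger quenching of DHE signal or ROS scavenging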
Numbers without * were called inactive; x = not tested or not shown. Hits are enriched below; roughly 1% of the tested compounds scored in any of these assays.

SMILES	iPSC survival up	V-ATPase pH	CTSL1 counter	Yeast superoxide	others
CCOC(=O)Cn1cc([N+](=O)[O-])nc1[N+](=O)[O-]	0.1	-4.9	18.1*	103.8
COc1cccc(N2C(=O)NC(=O)/C(=C/c3ccc4c(c3)Cc3ccccc3-4)C2=O)c1	0.6	-1.5	7.7	90.5
CCOC(=O)Cn1cc(C(=O)c2ccccc2F)c2ccccc21	-0.4	0.0	-1.0	102.4
CNC1CCc2cc(OC)c(OC)c(OC)c2-c2ccc(SC)c(=O)cc21 (configuration not stated)	-0.1	-2.3	x	x
O=C1NC(=O)C(Cc2ccccc2)(Cc2ccccc2)C(=O)N1Cc1ccccc1	-2.2	-1.1	x	x
N=c1c2c(n(Cc3ccc(Cl)cc3Cl)c3c1CCC3)CCCC2	-3.5	12.5*	1.8	80.1
Cc1ccc2[nH]c3c(c2c1)CN(C(=O)CN1C[C@H]2C[C@@H](C1)c1cccc(=O)n1C2)CC3	0.2	-2.3	-2.9	85.9
NC(N)=N/N=C/c1cn(-c2ccccc2)nc1-c1cccs1	-0.8	2.9	1.0	117.5
Cn1c(=O)[nH]c2nncnc2c1=O	-0.1	-2.1	2.8	59.5*
COc1cc2c(c(OC)c1OC)-c1ccc(OC)c(=O)cc1C(N)CC2 (configuration not stated)	-2.3	1.2	x	x
CC(C)C(O)(C(=O)OCC1=CCN2CCC(O)C12)C(C)O (configuration not stated)	0.5	x	x	x
COC(=O)C(O)(c1c[nH]c2ccccc12)C(F)(F)F (configuration not stated)	-2.5	x	-2.4	93.8
CCCOP(=O)(OCCC)C(NC(=O)c1cc(OC)c(OC)c(OC)c1)c1ccccc1 (configuration not stated)	3.6	-2.8	16.7*	80.3
C[C@@H]1O[C@@H](O[C@@H]2C=C3CCC4C(CC[C@]5(C)[C@@H](c6ccc(=O)oc6)CC[C@]45O)[C@@]3(C)CC2)[C@H](O)[C@H](O)[C@H]1O (some centres not stated)	-1.9	-1.3	25.4*	104.3
N#CC1=C(N)Oc2c(c(=O)oc3ccccc23)C1c1ccncc1 (configuration not stated)	3.6	-3.6	-3.7	108.3
COc1cccc(N2C(=O)NC(=O)/C(=C/c3ccc([N+](=O)[O-])s3)C2=O)c1	-0.1	111.5*	-2.0	111.0
S=C1CN=C(c2ccccc2)c2cc(Cl)ccc2N1	0.7	25.0*	3.7	92.9
COC(=O)c1nc(-c2ccc3c(n2)C(=O)C(N)=C(OC)C3=O)c(N)c(-c2ccc(OC)c(OC)c2O)c1C	-0.7	-3.1	110.2*	109.1
C[C@]12CCC3C(CCC4=C/C(=N/OCC(=O)NC(CCC(=O)O)C(=O)O)CC[C@@]43C)C1CCC2O (some centres not stated)	-0.6	3.9	0.5	58.0*	Superoxide pick=94.1;DHE fluor count=106.6
C=C(CO)CC1CC(O)[C@]2(C)OC3CC4OC5C[C@]6(C)O[C@]7(C)CCC8OC9C[C@]%10(C)OC%11C(C)=CC(=O)OC%11CC%10OC9C[C@@H](C)C8OC7CC6O[C@]5(C)C/C=C\C4OC3CC2O1 (some centres not stated)	-0.9	1.8	0.4	x
C[C@@H]1C[C@H]2OC(=O)C3(CO3)[C@H]2[C@H](O)[C@]2(C)C(=O)C3OC3[C@@H]12 (some centres not stated)	x	x	-1.0	107.4
C[C@]12CCC3C(CCC4=C/C(=N/OCC(=O)NC(CCC(N)=O)C(=O)O)CC[C@@]43C)C1CCC2O (some centres not stated)	-0.2	-0.4	0.2	70.6
COc1ccc(C2=NCC(=S)Nc3ccc(Cl)cc32)cc1OC	0.4	-1.9	1.9	104.1
CCOC(=O)NC1CCc2cc(OC)c(OC)c(OC)c2-c2ccc(OC)c(=O)cc21 (configuration not stated)	2.2	0.9	x	x
COc1ccc(C)cc1NC(=O)N1CCC2(CC1)OCCO2	0.7	-3.2	0.9	94.5
SMILES	iPSC survival up	V-ATPase pH	CTSL1 counter	Yeast superoxide	others
C=C1C(=O)O[C@@H]2C[C@@H](C)[C@@H]3C=CC(=O)[C@@]3(C)[C@@H](O)[C@H]12	81.5*	-3.7	-7.7	121.6
COc1cc2c(c(OC)c1OC)-c1ccc(SC)c(=O)cc1C(N)CC2 (configuration not stated)	-0.8	-4.2	x	x
CCOC(=O)C(NC(=O)CCl)(Nc1ccc(C(O)(C(=O)OCC)C(F)(F)F)cc1)C(F)(F)F (configuration not stated)	-0.8	-3.5	34.7*	87.8
C=C1C(C)C2C(Cc3ccccc3)NC(=O)C23OC(=O)/C=C/C(O)CCCC(C)C/C=C/C3C1O (configuration not stated)	30.4*	-2.6	x	x
Cn1ccc(NC(=O)CCl)n1	0.6	-1.1	6.1	109.5
COc1cc(C=NNC(=S)Nc2ccc(S(=O)(=O)N3CCCCC3)cc2)cc(OC)c1OC	1.5	3.2	x	x
COc1ccccc1N1C(=O)NC(=O)/C(=C\c2cnn(-c3ccccc3)c2)C1=O	-1.0	0.2	2.8	96.4
COC(=O)C1=C(N)Oc2c(c(=O)oc3ccccc23)C1c1cccnc1 (configuration not stated)	-2.7	27.1*	0.9	94.5
COc1ccc(N2C(=O)NC(=O)/C(=C/c3ccc([N+](=O)[O-])s3)C2=O)cc1	-0.3	100.5*	-1.1	102.5
O=C1CCC[C@@H]2C[C@@]3(C[C@@H]4CCN1[C@H]24)Nc1cc(Cl)ccc1NC3=NCc1ccccc1	-2.8	-0.8	x	x
C=C(C=O)CC1CC(O)[C@]2(C)OC3CC4OC5C[C@]6(C)O[C@]7(C)CCC8OC9C[C@]%10(C)OC%11C(C)=CC(=O)OC%11CC%10OC9C[C@@H](C)C8OC7CC6O[C@]5(C)CC5OC5C4OC3CC2O1 (some centres not stated)	39.9*	0.9	3.8	96.8
CC12CCC3C(CC=C4CC(O)CCC43C)C1CC(=CN1CCOCC1)C2=O (configuration not stated)	3.9	1.8	x	x
COc1ccc(N2C(=O)NC(=O)/C(=C\c3ccc([N+](=O)[O-])s3)C2=O)cc1	-3.0	102.3*	-0.7	93.7
COc1ccccc1N1C(=O)NC(=O)/C(=C/c2ccc([N+](=O)[O-])s2)C1=O	x	125.3*	1.7	97.9
Cn1c(O)c(C(=Nc2ccc(F)cc2)c2ccccc2Cl)c(=O)n(C)c1=O	0.4	-3.8	4.3	61.9*	Superoxide pick=74.7;DHE fluor count=93.4
COC(=O)C(O)(c1c(C)[nH]n(-c2ccccc2)c1=O)C(F)(F)F (configuration not stated)	1.7	-1.6	19.8*	109.9
CCOc1ccc(N2C(=O)NC(=O)/C(=C\c3cc(OC)c(OC)cc3[N+](=O)[O-])C2=O)cc1	-2.0	-0.2	2.5	87.2
